In all, about 6,200 compounds went through this assay and about 2,900 (47%) were called active. Cut-off read from the data, not from the text of the source: active = inhibition above about 50%; inactive = the rest. So high a share suggests a set chosen from earlier hits. The list shows a part of the results.
Assay: Mycobacterium tuberculosis growth inhibition, primary screen (AID 1259343)
Conditions: inhibition: at 10 µM, hits give high values; outcome: 10 uM

| Compound | inhibition |
| --- | --- |
| Cc1ccc(S(=O)(=O)NCCc2sc(-c3ccc(Cl)cc3)nc2C)s1 | 76.3% (active) |
| N#CC(=CC(Br)=Cc1ccccc1)c1nc(-c2ccccc2)cs1 | 82.4% (active) |
| Clc1ccc2nc(SCc3nnc(C4CCC4)o3)[nH]c2c1 | 16.7% (inactive) |
| Clc1ccc2c(Oc3ccc(Br)cc3)ccnc2c1 | 58% (active) |
| COc1ccc(C=C2CC3C4CC=C5CC(O)CCC5(C)C4CCC3(C)C2O)cc1 (configuration not stated) | -0.03% (inactive) |
| COc1ccc(C2CCCN2C2=NCc3cnn(C(C)(C)C)c3N2)cc1 (configuration not stated) | 10% (inactive) |
| O=C(Cc1cc(-c2cc3ccccc3o2)on1)N1CCCc2ccccc21 | 66.9% (active) |
| CSc1nc2ccc(N=Cc3c[nH]c4ccccc34)cc2s1 | 95.1% (active) |
| CC(C)c1cc(C(=O)N2CCCC(N3CCN(c4cccc(C(F)(F)F)c4)CC3)C2)on1 (configuration not stated) | 46.1% (inactive) |
| CCCCOC(=O)c1ccc(N/C=C(\C#N)c2nc(C3CC3)cs2)cc1 | 79.1% (active) |
| COc1ccc(-c2cc(C(=O)NC3CC3)c(C)n2-c2cccc(OC)c2)cc1 | -5.91% (inactive) |
| O=C(Cc1cc(-c2cc3ccccc3o2)on1)NCCc1ccccc1 | 6.56% (inactive) |
| O=C(N/N=C1/CCSc2c(F)cccc21)c1ccccc1 | 38% (inactive) |
| Cc1ccccc1OCC1CCCN(Cc2nc(Cc3ccccc3F)no2)C1 (configuration not stated) | 47% (inactive) |
| CC(=NNC(=S)NC1CCCCC1)c1ccc(C)o1 | -13.8% (inactive) |
| CCN(CC)c1ncnc2c1cnn2Cc1ccc(Cl)cc1 | 34.4% (inactive) |
| Fc1ccc(-c2noc3nc(NC4CC4)ccc23)cc1 | 92.9% (active) |
| O=C(Nc1ccc(SC(F)F)cc1)c1ccc(-n2cncn2)cc1 | 52.4% (active) |
| O=c1c2ccccc2[nH]c(=S)n1C1CCCC1 | 90.2% (active) |
| Cc1ccc(/C=C/S(=O)(=O)N2CC(C(N)=O)c3ccccc32)cc1 (configuration not stated) | -0.07% (inactive) |
| Cc1cc(=O)[nH]c(-n2nc(C)cc2NC(=O)c2cc(C)oc2C)n1 | 90.8% (active) |
| CCCOc1ccc(F)cc1-c1cc(C(=O)NC2CCCCC2)[nH]n1 | 28% (inactive) |
| COc1cccc(-c2ccc(NC(=O)C3CCCN(C(=O)c4ccoc4)C3)cc2)c1 (configuration not stated) | inactive |
| CCc1nnc(N/N=C\c2cc(Cl)c(OCc3ccccc3F)c(OC)c2)n1N | 51.4% (active) |
| O=C(O)COc1c(I)cc(Cl)c2cccnc12 | 94.3% (active) |
| S=C1Nc2ccccc2C2CC=NN12 (configuration not stated) | 55.7% (active) |
| O=S(=O)(Nc1nc2ccccc2s1)c1ccc(Br)s1 | 70.2% (active) |

— PubChem BioAssay AID1259343 (VanderVen Lab, College of Veterinary Medicine, Cornell …, 2017)
